Structures can show the parent of a compound that is named as a salt. ± gives the standard deviation of the averaged measurements.
Columns and labels:
Assay in all cases: growth (OD600 after 10 h); higher = more growth (less inhibition)
[1] = system: E. coli TESEC Alr+ wild-type control; conditions: compound 0.1 mM; raw OD600 reference: median of DMSO wells 0.241, cell-free background 0.041
Description: (§1)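 TESEC Mtb Alr E. coli, or the Alr+ wild-type control, in 384-well plates with Prestwick library compounds at 0.1 mM and 1% DMSO, across arabinose induction levels of 1E3 to 1E7 nM. Growth is read as OD600 after 10 h at 37 °C in triplicate biological replicates.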

E. coli TESEC Mtb Alr [2] = conditions: compound 0.1 mM
Description: as §1

E. coli TESEC Mtb Asd = conditions: compound 0.1 mM
Description: (§2)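 TESEC E. coli strains in which the native enzyme is deleted and replaced by arabinose-inducible Mtb Asd, DapB, CysH or TrpD, each grown in its selective medium. Strains were screened against the Prestwick library at 0.1 mM and 1% DMSO in 384-well format at low and high arabinose induction. Growth is read as OD600 after 10 h in triplicate.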

E. coli TESEC Mtb DapB = conditions: compound 0.1 mM
Description: as §2

E. coli TESEC Mtb Alr [3] = conditions: compound 0.1 mM; remark: listed apart in the source
Description: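 TESEC Mtb Alr E. coli (ΔaraC ΔtolC ΔentC Δalr ΔdadX, arabinose-inducible Mtb Alr) or the Alr+ wild-type control strain, grown in defined M9-fructose medium without D-alanine in 96-well plates with Prestwick library compounds at 0.1 mM and 1% DMSO. Low Alr induction is 0.1 µM arabinose and high induction is 10 mM arabinose.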

[4] = arabinose 1000 nM, raw OD600 reference: median of DMSO wells 0.294, cell-free background 0.041
[5] = arabinose 10000 nM, raw OD600 reference: median of DMSO wells 0.264, cell-free background 0.041
[6] = arabinose 100000 nM, raw OD600 reference: median of DMSO wells 0.201, cell-free background 0.041
[7] = arabinose 1000000 nM, raw OD600 reference: median of DMSO wells 0.193, cell-free background 0.041
[8] = arabinose 10000000 nM, raw OD600 reference: median of DMSO wells 0.146, cell-free background 0.041
[9] = arabinose induction (level): High, raw OD600 reference: median of DMSO wells 0.331, cell-free background 0.041
[10] = arabinose induction (level): Low, raw OD600 reference: median of DMSO wells 0.417, cell-free background 0.041
[11] = arabinose induction (level): High, raw OD600 reference: median of DMSO wells […], cell-free background 0.041
[12] = arabinose induction (level): Low, raw OD600 reference: median of DMSO wells 0.227, cell-free background 0.041
[13] = arabinose 100 nM, raw OD600 reference: median of DMSO wells 0.413, cell-free background 0.052
[14] = arabinose 10000000 nM, raw OD600 reference: median of DMSO wells […], cell-free background 0.052

Row | Compound | growth [1] | growth (E. coli TESEC Mtb Alr [2]; [4]) | growth (E. coli TESEC Mtb Alr [2]; [5]) | growth (E. coli TESEC Mtb Alr [2]; [6]) | growth (E. coli TESEC Mtb Alr [2]; [7]) | growth (E. coli TESEC Mtb Alr [2]; [8]) | growth (E. coli TESEC Mtb Asd; [9]) | growth (E. coli TESEC Mtb Asd; [10]) | growth (E. coli TESEC Mtb DapB; [11]) | growth (E. coli TESEC Mtb DapB; [12]) | growth (E. coli TESEC Mtb Alr [3]; [13]) | growth (E. coli TESEC Mtb Alr [3]; [14])
1 | CCN(CC)CCNC(C(=O)OCCC(C)C)c1ccccc1 (centres undefined) [Camylofine chlorhydrate] | 0.198 ± 0.0073 | 0.254 ± 0.0087 | 0.261 ± 0.0027 | 0.208 ± 0.017 | 0.156 ± 0.0056 | 0.148 ± 0.0031 | 0.228 ± 0.046 | 0.372 ± 0.11 | 0.153 ± 0.013 | 0.171 ± 0.016 | 0.406 ± 0.012 | 0.341 ± 0.012
2 | O=C(CCCCCCC(=O)Nc1ccccc1)NO [Vorinostat] | 0.253 ± 0.0073 | 0.295 ± 0.0062 | 0.238 ± 0.0041 | 0.164 ± 0.012 | 0.153 ± 0.0023 | 0.124 ± 0.011 | 0.195 ± 0.028 | 0.335 ± 0.061 | 0.174 ± 0.0062 | 0.204 ± 0.0056 | 0.415 ± 0.01 | 0.3 ± 0.021
3 | OC(CCCN1CCCCC1)(c1ccccc1)c1ccccc1 [Diphenidol hydrochloride] | 0.227 ± 0.0039 | 0.278 ± 0.0057 | 0.257 ± 0.0075 | 0.2 ± 0.02 | 0.162 ± 0.0026 | 0.137 ± 0.0047 | 0.262 ± 0.012 | 0.488 ± 0.018 | 0.182 ± 0.018 | 0.221 ± 0.054 | 0.407 ± 0.008 | 0.345 ± 0.0049
4 | CCN(CC)CCOC(=O)C(Cc1cccc2ccccc12)CC1CCCO1 (centres undefined) [Nafronyl oxalate] | 0.15 ± 0.0052 | 0.219 ± 0.0043 | 0.255 ± 0.014 | 0.157 ± 0.0057 | 0.0991 ± 0.0023 | 0.151 ± 0.0053 | 0.127 ± 0.0055 | 0.309 ± 0.11 | 0.184 ± 0.019 | 0.174 ± 0.008 | 0.407 ± 0.0062 | 0.293 ± 0.015
5 | CCOC(=O)Nc1ccc2c(c1)N(C(=O)CCN1CCOCC1)c1ccccc1S2 [Moricizine hydrochloride] | 0.157 ± 0.0017 | 0.202 ± 0.0069 | 0.222 ± 0.0081 | 0.196 ± 0.012 | 0.1097 ± 0.00081 | 0.14 ± 0.0063 | 0.175 ± 0.018 | 0.228 ± 0.083 | 0.168 ± 0.0088 | 0.199 ± 0.022 | 0.3937 ± 0.0035 | 0.258 ± 0.022
6 | O=C1CCc2ccc(OCCCCN3CCN(c4cccc(Cl)c4Cl)CC3)cc2N1 [Aripiprazole] | 0.171 ± 0.013 | 0.243 ± 0.021 | 0.298 ± 0.02 | 0.15 ± 0.005 | 0.1175 ± 0.001 | 0.159 ± 0.006 | 0.21 ± 0.022 | 0.391 ± 0.036 | 0.177 ± 0.011 | 0.213 ± 0.021 | 0.0572 ± 0.0048 | 0.0531 ± 0.0021
7 | CC=C(C)C(=O)OC1C(OC(C)=O)C2(CO)C(O)CC3(C)C(=CCC4C5(C)CCC(OC6OC(C(=O)O)C(OC7OC(CO)C(O)C(O)C7O)C(O)C6OC6OC(CO)C(O)C(O)C6O)C(C)(CO)C5CCC43C)C2CC1(C)C (stereo not drawn) [Beta-Escin] | 0.289 ± 0.0075 | 0.333 ± 0.0081 | 0.24 ± 0.0056 | 0.366 ± 0.011 | 0.151 ± 0.0075 | 0.226 ± 0.01 | 0.271 ± 0.026 | 0.342 ± 0.048 | 0.329 ± 0.018 | 0.323 ± 0.0085 | 0.438 ± 0.018 | 0.392 ± 0.011
8 | Nc1ccc(C(=O)O)c(O)c1 [4-aminosalicylic acid] | 0.247 ± 0.0075 | 0.305 ± 0.011 | 0.277 ± 0.0057 | 0.201 ± 0.017 | 0.19 ± 0.004 | 0.153 ± 0.0068 | 0.222 ± 0.024 | 0.377 ± 0.086 | 0.199 ± 0.025 | 0.263 ± 0.017 | 0.422 ± 0.0061 | 0.302 ± 0.014
9 | CC(C)OC(=O)C(C)(C)Oc1ccc(C(=O)c2ccc(Cl)cc2)cc1 [Fenofibrate] | 0.219 ± 0.0026 | 0.235 ± 0.015 | 0.245 ± 0.0051 | 0.143 ± 0.0063 | 0.0897 ± 0.0018 | 0.161 ± 0.0021 | 0.298 ± 0.013 | 0.397 ± 0.039 | 0.176 ± 0.015 | 0.215 ± 0.037 | 0.401 ± 0.016 | 0.089 ± 0.01
10 | COc1nc(C)nc(Cl)c1NC1=NCCN1 [Moxonidine] | 0.241 ± 0.011 | 0.298 ± 0.014 | 0.262 ± 0.0065 | 0.18 ± 0.013 | 0.187 ± 0.0025 | 0.133 ± 0.0069 | 0.248 ± 0.033 | 0.434 ± 0.025 | 0.209 ± 0.016 | 0.254 ± 0.017 | 0.411 ± 0.015 | 0.342 ± 0.02
11 | CN1CCCCC1CCN1c2ccccc2Sc2ccc([S+](C)[O-])cc21 (centres undefined) [Mesoridazine besylate] | 0.169 ± 0.0023 | 0.24 ± 0.012 | 0.266 ± 0.0092 | 0.225 ± 0.032 | 0.131 ± 0.0058 | 0.149 ± 0.005 | 0.204 ± 0.023 | 0.339 ± 0.091 | 0.191 ± 0.007 | 0.202 ± 0.027 | 0.403 ± 0.0065 | 0.3 ± 0.02
12 | C[C@@H]1C[C@H]2[C@@H]3C[C@H](F)C4=CC(=O)C=C[C@]4(C)[C@@]3(F)[C@@H](O)C[C@]2(C)[C@@]1(O)C(=O)CO [Flumethasone] | 0.212 ± 0.0028 | 0.275 ± 0.013 | 0.256 ± 0.0067 | 0.188 ± 0.0075 | 0.154 ± 0.0069 | 0.127 ± 0.0043 | 0.231 ± 0.007 | 0.429 ± 0.022 | 0.193 ± 0.011 | 0.229 ± 0.014 | 0.402 ± 0.0073 | 0.307 ± 0.013
13 | Cc1ccc(Cl)c(Nc2ccccc2C(=O)O)c1Cl [Meclofenamic acid sodium salt monohydrate] | 0.0491 ± 0.00067 | 0.0555 ± 0.0013 | 0.0424 ± 0.00044 | 0.0566 ± 0.00087 | 0.04353 ± 0.00038 | 0.0628 ± 0.001 | 0.0702 ± 0.014 | 0.0796 ± 0.0032 | 0.118 ± 0.021 | 0.123 ± 0.016 | 0.0708 ± 0.027 | 0.0591 ± 0.0032
14 | CN(C)CCC(c1ccc(Cl)cc1)c1ccccn1 (centres undefined) [Chlorpheniramine maleate] | 0.22 ± 0.0024 | 0.264 ± 0.022 | 0.259 ± 0.0028 | 0.18 ± 0.018 | 0.162 ± 0.0019 | 0.135 ± 0.0055 | 0.291 ± 0.091 | 0.399 ± 0.061 | 0.187 ± 0.012 | 0.23 ± 0.0095 | 0.4277 ± 0.0018 | 0.325 ± 0.01
15 | Cc1ccccc1N1C(=O)c2cc(S(N)(=O)=O)c(Cl)cc2NC1C (centres undefined) [Metolazone] | 0.214 ± 0.0042 | 0.226 ± 0.031 | 0.258 ± 0.0029 | 0.214 ± 0.0094 | 0.136 ± 0.004 | 0.1376 ± 0.00093 | 0.386 ± 0.049 | 0.422 ± 0.091 | 0.199 ± 0.038 | 0.254 ± 0.087 | 0.4 ± 0.018 | 0.292 ± 0.011
16 | CN(C)CCN(Cc1ccccc1)c1ccccn1 [Tripelennamine hydrochloride] | 0.203 ± 0.0015 | 0.281 ± 0.0071 | 0.254 ± 0.0058 | 0.181 ± 0.0046 | 0.184 ± 0.003 | 0.133 ± 0.004 | 0.232 ± 0.055 | 0.329 ± 0.1 | 0.177 ± 0.0099 | 0.209 ± 0.027 | 0.406 ± 0.0074 | 0.307 ± 0.0053
17 | NCCc1ccc(O)c(O)c1 [Dopamine hydrochloride] | 0.1987 ± 0.0012 | 0.27 ± 0.012 | 0.274 ± 0.0041 | 0.201 ± 0.021 | 0.197 ± 0.022 | 0.144 ± 0.009 | 0.335 ± 0.051 | 0.281 ± 0.036 | 0.174 ± 0.0035 | 0.202 ± 0.032 | 0.4196 ± 0.0037 | 0.333 ± 0.0035

Source: the supplement of paper PMC9262897, “Low-cost anti-mycobacterial drug discovery using engineered E. coli” (Nature Communications, 2022)
